SARS PLP yeast – qHTS of Yeast-based Assay for SARS-CoV PLP. S. cerevisiae expressing SARS-CoV PLpro, growth rescue. Potency, µM (highest dose often 32.9 µM), without a hit: at the highest dose activity, positive = growth rescue, actives largely listed as activators. hit rate 0.19% among 330,000. AID 485353, 2010; note: potency is the fitted concentration of half-maximal effect; 0% is about no effect; nearly all actives have a fitted effect of over 55% in size
LmPK inhibitor – qHTS Assay for Inhibitors of Leishmania Mexicana Pyruvate Kinase (LmPK); purified LmPK, Kinase-Glo ATP luminescence, 1 h; hit rate 0.37% among 290,000; Q27686; AID 1721, 2009; Potency, µM (series often up to 57.5 µM), for the others: top-dose activity change, negative = inhibition, hits mostly inhibitors; active = well fitted curve in the direction sought with a large enough effect; inconclusive = small, poorly fitted or top-dose-only effect, or another doubt; inactive = no such curve, though single readings can be large; an effect the other way counts as inactive or inconclusive; note: potency is the fitted concentration of half-maximal effect; % is set by controls: 0 for no effect and ±100 for the full control effect
Target sequence (Q27686 whole entry, looked up): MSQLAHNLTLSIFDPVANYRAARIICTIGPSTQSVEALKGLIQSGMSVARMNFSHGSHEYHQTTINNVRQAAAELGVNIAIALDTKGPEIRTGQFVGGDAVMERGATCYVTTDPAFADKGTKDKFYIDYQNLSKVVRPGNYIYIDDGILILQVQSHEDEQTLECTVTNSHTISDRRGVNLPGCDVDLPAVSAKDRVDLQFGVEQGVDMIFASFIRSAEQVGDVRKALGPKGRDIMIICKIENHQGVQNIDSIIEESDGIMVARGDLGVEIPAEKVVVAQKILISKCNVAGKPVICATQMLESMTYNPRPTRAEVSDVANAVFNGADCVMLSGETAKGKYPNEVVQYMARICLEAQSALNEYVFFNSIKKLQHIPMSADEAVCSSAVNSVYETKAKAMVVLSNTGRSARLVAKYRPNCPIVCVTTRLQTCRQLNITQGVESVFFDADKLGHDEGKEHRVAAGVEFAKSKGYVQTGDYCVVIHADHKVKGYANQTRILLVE
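qHTS format; LmPK 0.1 nM; substrates PEP 0.5 mM and ADP 0.1 mM. One-hour room-temperature incubation, then coupled luciferase luminescence; 0.5 nM enzyme wells mark activation.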
NS1 inh – qHTS Assay for Inhibitors of Influenza NS1 Protein Function | hit rate 0.4% among 270,000 | Potency, µM (series often up to 46.1 µM), inactives show at the highest dose activity, positive = more growth; note: potency is the fitted concentration of half-maximal effect; actives are rising curves; nearly all actives have a fitted effect of over 50% in size
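S. cerevisiae expressing influenza A NS1, grown in glucose, washed, then diluted 1:100 into pH 6.0 -URA galactose medium with 23 nl compound. Growth recovery read as OD600; NS1-free strain serves as control.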
CHX counter – Cycloheximide Counterscreen for Small Molecule Inhibitors of Shiga Toxin | cell reporter, cycloheximide protein synthesis inhibition counterscreen | AID 2314, 2010 | max response, % | hit rate 12% among 300,000; in the data active = max response mostly above about 13%, no sharp cut-off; inactive = mostly below about 14%; note: read at 38.3 µM for the half of the compounds with a filed dose; 0% is about no effect
Shiga toxin inh – A qHTS for Small Molecule Inhibitors of Shiga Toxin; Vero cells, Shiga toxin protein synthesis inhibition reporter; hit rate 9.2% among 290,000; inhibition, % at 38.7 µM; in the data active = inhibition mostly above about 28%, no sharp cut-off; inactive = mostly below about 43%; note: 0% is about no effect
Tb PYK inh – qHTS of Trypanosoma Brucei Inhibitors. hit rate 0.12% among 410,000. Potency, µM (series often up to 76.8 µM), inactives show at the top dose activity, negative = inhibition, hits mostly inhibitors. TbPYK enzyme, Kinase-Glo Plus ATP luminescence, 45 min. pyruvate kinase (Trypanosoma brucei), Q57TT1; active = well fitted curve in the direction sought with a large enough effect; inconclusive = small, poorly fitted or top-dose-only effect, or another doubt; inactive = no such curve, though single readings can be large; an effect the other way counts as inactive or inconclusive; note: potency is the fitted concentration of half-maximal effect; % is set by controls: 0 for no effect and ±100 for the full control effect; nearly all actives have a fitted effect of over 50% in size
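Luminescent Kinase-Glo Plus end-point after 45 min room-temperature reaction of T. brucei pyruvate kinase started with 130 uM ADP (final). Buffer TEA 50 mM pH 7.2 with KCl, MgCl2, BSA, Tween-20; titration-based qHTS with fitted concentration-effect curves.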
An asterisk follows results filed as active; ? = inconclusive; / = no result given. The entries come from a sample that favours hits as a whole. Unless noted, calls come from the whole dose curve.

SMILES	SARS PLP yeast	LmPK inhibitor	NS1 inh	CHX counter	Shiga toxin inh	Tb PYK inh
Cc1nc(NC(=O)c2ccccc2)sc1-c1csc(Nc2cccc(F)c2)n1	-8%	-1%	-2%	13*	62	/
Cc1ccc(-c2noc(CSc3nnc(C)n3-c3ccc(C)cc3)n2)cc1	/	/	/	/	/	-1%
O=C(Nc1ccc(Cl)cc1)OCc1cncs1	4%	-4%	-2%	60*	121*	-4%
Cc1ccc(Cn2ccc(=O)c(OCc3ccccc3)c2C)cc1	9%	7%	1%	24	118	4%
COc1ccc(F)cc1S(=O)(=O)N1CCc2ccccc2C1	/	/	/	/	/	0%
COc1ccc(CCNc2ncnc3c2cnn3-c2cc(Cl)ccc2C)cc1	/	/	/	/	/	6%
COc1ccc(N2CCN(CCCNC(=O)c3sc4ncccc4c3-n3cccc3)CC2)cc1	/	/	/	/	/	0%
Cc1cc(-c2ccccc2)nc(N/N=C/c2ccccc2F)n1	-11%	0%	-21%	51*	52*	-1%
CC[n+]1c(/C=C/c2ccc(OC(C)=O)c(OC)c2)ccc2ccccc21	-1%	-3%	4%	40*	61*	12%
N/C(=N\OC(=O)Cc1ccccc1[N+](=O)[O-])c1ccccn1	0%	-4%	-1%	49*	139*	-5%
CC(=O)c1cccc(NC(=O)c2cc(Cl)sc2Cl)c1	-15%	-2%	0%	25*	39*	-2%
CCn1cc(Cl)c(C(=O)Nc2cccc(C(F)(F)F)c2)n1	1%	-14%	/	32*	58*	-4%
O=C(CSc1nc2c(sc3ccccc32)c(=O)n1-c1ccccc1)NCc1ccco1	-1%	1%	?	30*	44	-13%
COc1ccc(CCN(C)C2CCCN(C(=O)Cn3cnnn3)C2)cc1OC (stereo not drawn)	0%	3%	15%	12*	16	0%
CC1CCc2c(sc3nc(-c4cc5ccccc5oc4=O)nc(Cl)c23)C1 (stereo not drawn)	/	/	/	/	/	3%
COc1ccc(-c2nc(-c3ccncc3)no2)cc1OC	-2%	-5%	-12%	48*	79*	/
CCC(=O)NC(=S)Nc1ccc(NC(=O)c2ccc(OC)cc2)cc1	32%	2%	1%	-2	-11	-7%
N/C(=N\OC(=O)CCN1C(=O)c2ccccc2C1=O)c1ccccn1	0%	-6%	1%	7	15	7%
COc1ccc(-c2ccnc(-c3ccc(O)cc3)n2)cc1	-6%	8%	/	24*	79	1%
Cc1ccc(NC(=O)COC(=O)c2ccccc2Nc2ccccc2)cc1	12%	-1%	11%	4	13	1%
CCn1c(O)c(C=NC2CCCC(C)C2C)sc1=S (stereo not drawn)	-1%	6%	-5%	51*	110*	-3%
CN(C)c1ccc(/C=C2/SC(=O)N(CCN=C3NS(=O)(=O)c4ccccc43)C2=O)cc1	-6%	-1%	-2%	29*	63*	-15%
CCn1c(Cc2ccccc2)n[nH]c1=S	-1%	-2%	?	-2	27	?
CC(NC(=O)c1ccccc1)C(=O)N/N=C/c1cccc([N+](=O)[O-])c1 (stereo not drawn)	-1%	1%	/	17*	93	-4%
CCOc1ccccc1NC(=O)C1(S(=O)(=O)c2ccc(Cl)cc2)CC1	-5%	0%	14%	1	13	0%
SMILES	SARS PLP yeast	LmPK inhibitor	NS1 inh	CHX counter	Shiga toxin inh	Tb PYK inh
Cn1c(=O)[nH]c2cc(-c3noc(-c4ccc(C#N)cc4)n3)ccc21	/	/	/	/	/	-3%
COC(=O)c1ccc(COc2ccccc2OC)o1	1%	-2%	-2%	12	23	0%
CCCCCc1ccc(-c2cn(CC3CCCCC3)nn2)cc1	0%	5%	?	0	14	-3%
Oc1ccc(N=Nc2ccc3ccccc3c2)cc1	-24%	5%	-154%	40*	/	-2%
CCOc1ccccc1CNC(=O)c1ccc(NC(=O)N2CC(C)Sc3ccccc32)cc1 (stereo not drawn)	/	/	/	/	/	1%
O=C(CC1Sc2ncnn2C1=O)Nc1ccccc1 (stereo not drawn)	-26%	9%	-10%	17*	-8	-14%
COc1cccc(C(=O)Nc2cccc(-c3ccccc3)c2)c1	-17%	-8%	-36%	42*	78*	2%
CCc1ccc(Nc2nnc(SCC(=O)Nc3cccnc3Cl)s2)cc1	-7%	1%	17%	20*	30*	4%
COc1cc2c(cc1NC(=O)CSc1ccc(C)cc1)oc1ccccc12	9%	3%	2%	3	30	4%
Cc1noc(C)c1-c1ccc2ncnc(NCc3cccn3C)c2c1	/	/	/	1	-6	/
O=C(CCC(=O)Nc1nnc(C2CCCCC2)s1)NCc1ccc(F)cc1	-8%	1%	-6%	8	-5	1%
Cc1cccc(C(=O)Nc2nc(C)c(C(=O)Nc3ccc4c(c3)CCC4)s2)c1	-6%	-8%	-1%	17*	14	-4%
COC(=O)c1sccc1S(=O)(=O)Nc1ccc(C(O)(C(F)(F)F)C(F)(F)F)cc1	/	/	/	/	/	1%
COc1ccc(NC(=O)c2oc3ccccc3c2NC(=O)Cc2coc3c(C)c(C)ccc23)cc1	/	/	/	/	/	1%
NS(=O)(=O)c1cccc(NS(=O)(=O)c2cccc(C(F)(F)F)c2)c1	1%	1%	3%	0	-11	-7%
CC1(C)CC(=O)c2cc(-c3nc(-c4ccc(Cl)cc4)cs3)c(=O)[nH]c2C1	/	/	/	/	/	1%
CNc1ccc(Br)cc(C(=O)/C=C/c2ccc3c(c2)OCO3)c1=O	-11%	0%	4%	25*	74	-17%
Cc1cccc(C)c1NC(=O)c1c[nH]c2ccccc12	0%	-2%	-33%	16*	74*	-2%
CC1=C/C(=N\NC(=S)NCc2ccccc2)CC1	?	0%	-2%	26*	56*	-1%
Cc1ccc(C2Nc3ccccc3-n3c(-c4ccccc4)c4c(=O)n(C)c(=O)n(C)c4c32)cc1 (stereo not drawn)	/	/	/	/	/	5%
Cc1sc2nc3n(c(=O)c2c1C)Cc1ccccc1-3	-5%	?	-44%	34*	77*	/
CCCC(=O)Nc1ccc(N2CCOCC2)cc1	-1%	0%	2%	9	2	-2%
O=C(NC(=S)Nc1ccccc1)c1csnn1	-8%	-4%	6%	22*	27	-3%
Cc1ccc(C2CC(c3cccs3)=NN2C(=O)CCl)cc1 (stereo not drawn)	-5%	0%	-48%	43*	43*	-7%
CN(C)S(=O)(=O)c1cccc(NC(=S)N/N=C/c2ccc(O)c(O)c2O)c1	11%	-15%	18%	13	23	10µM*
